Assay outcomes as filed in PubChem BioAssay.
IL1B secr inh: qHTS for Inhibitors of Inflammasome Signaling: IL-1-beta AlphaLISA Primary Screen; THP-1 LPS/ATP IL-1B secretion, AlphaLISA, 16 h; active compounds read low; activity change, % at 57.5 µM; 4.7% of 360,000 active; in the data active = activity change below about -50%; inconclusive = mostly about -30% to -49%; also: % is scaled to controls: 0 for no effect and ±100 for the full control effect
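Secreted IL-1B measured by AlphaLISA bead assay after 16 h compound exposure of THP-1 cells; compounds (final up to 57.5 uM) added 1 h before LPS (250 ng/mL) and ATP (1.25 mM) stimulation; lower signal means less secretion.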
TDP1 cell noCPT: qHTS for Inhibitors of human tyrosyl-DNA phosphodiesterase 1 (TDP1): qHTS in cells in absence of CPT; DT40 Tdp1-/- hTDP1 cells, no CPT, ATP luminescence, 48 h; Potency, µM (titrated, usually from 46.2 µM), for the others: at the top dose activity change, negative = growth inhibition, hits mostly inhibitors; 15% of 420,000 active; also: potency is read from the fitted curve at half-maximal effect; % is scaled to controls: 0 for no effect and ±100 for the full control effect; nearly all actives have a fitted effect of over 55% in size
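Camptothecin absent (DMSO only). Human TDP1-complemented DT40 knockout cells, 400 cells/well, 37 °C for minimum 48 hr; ATP measured via CellTiter-Glo, 30 min dark incubation, luminescence.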
SW480 rereplic: A quantitative high throughput screen for small molecules that induce DNA re-replication in SW480 colon adenocarcinoma cells. 1.8% of 340,000 active. SW480 DNA re-replication, Hoechst DNA content imaging, 48 h. AID 624297, 2012. Potency, µM (titrated, usually from 46.1 µM), inactives show at the highest dose re-replication activation, most hits filed as activators; also: potency is read from the fitted curve at half-maximal effect; % of control where 0% means no effect; nearly all actives have a fitted effect of over 55% in size
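250 cells/well; 23 nL cpd via pin tool; 48 hr, 37 C, 5% CO2; Hoechst 40 min; imager read of total nuclear intensity, ex 405/em 500-530 nm.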
Chronic BCR inh: qHTS Assay to Find Inhibitors of Chronic Active B-Cell Receptor Signaling | AID 493014, 2011 | 0.05% of 340,000 active | Potency, µM (titrated, usually from 46.1 µM), inactives show top-dose activity change, negative = inhibition, most hits filed as inhibitors | ABC-DLBCL IkBa-CBG/CBR reporter, luminescence ratio, 4 h; active = well fitted inhibition curve with a large enough effect in the signal ratio, with a control signal flat, not every such curve was filed as active; inconclusive = small, poorly fitted or top-dose-only effect, or effect the other way, or a change in a side signal; the % refers to the signal ratio;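 also: potency is read from the fitted curve at half-maximal effect; plate controls were basal doxycycline-induced cells for no effect and cells given 10 µM MG132 for full effect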
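Cell line TMD8 (human ABC DLBCL), stably expressing tet-inducible CBG68-IkBa fusion and CBR; IMDM/0.5% FBS; cpd up to 46 uM; dox induction, 4 h, 37C/5% CO2; dual luminescence; green/red ratio; MG132 control.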
DT40 TDP1 CPT: qHTS for Inhibitors of human tyrosyl-DNA phosphodiesterase 1 (TDP1): qHTS in cells in presence of CPT. chicken DT40 Tdp1-/-;hTDP1 cells + 20 nM CPT, ATP luminescence, 48 h. Potency, µM (doses to about 46.2 µM), for the others: at the highest dose activity change, negative = growth inhibition, actives largely listed as inhibitors. 12% of 420,000 active. AID 686979, 2013; also: potency is read from the fitted curve at half-maximal effect; % is scaled to controls: 0 for no effect and ±100 for the full control effect; nearly all actives have a fitted effect of over 55% in size
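Chicken DT40 Tdp1-/- cells complemented with human TDP1, 400 cells/well, exposed to compounds plus 20 nM camptothecin for at least 48 h at 37 C; viability read as ATP content by CellTiter-Glo luminescence.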
MCF10A rerep: A quantitative high throughput screen for small molecules that induce DNA re-replication in MCF 10a normal breast cells; Potency, µM (highest dose often 46.1 µM), without a hit: top-dose activity, positive = re-replication, most hits filed as activators; AID 624296, 2012; 2.9% of 350,000 active; MCF 10A DNA re-replication, Hoechst nuclear intensity, 48 h; also: potency is read from the fitted curve at half-maximal effect; % of control where 0% means no effect; nearly all actives have a fitted effect of over 50% in size
Numbers without * were called inactive; ? = inconclusive; / = no result shown; [ ] = dose if it differs, or a comment. Hits are enriched below; roughly 19% of the tested compounds scored in any of these assays. Unless noted, calls follow the shape of the dose curve; as a rule, active = well fitted curve in the direction sought with a large enough effect; inconclusive = small, poorly fitted or top-dose-only effect, or another doubt; inactive = no such curve, though single readings can be large; an effect the other way counts as inactive or inconclusive.

SMILES | IL1B secr inh | TDP1 cell noCPT | SW480 rereplic | Chronic BCR inh | DT40 TDP1 CPT | MCF10A rerep
Cc1ccc(C2=CC(=O)C[C@H](c3ccc(Cl)cc3)C2)cc1 | 17.8 | ? | -4.0% | 1.4% | 23.1µM* | -0.4%
Cc1ccc(S(=O)(=O)N2CCC(=O)N(C(COCc3ccccc3)Cc3ccccc3)CC2)cc1 (configuration not stated) | -26.4 | 11.6µM* | -0.3% | ? | ? | 10.5%
CC(=O)N1N=C(c2ccccc2)CC1c1ccccc1[N+](=O)[O-] (configuration not stated) | 27.0 | ? | -5.5% | 7.9% | -14.6% | 1.1%
Cc1cc2c(cc1C)C(c1cc(Br)ccc1F)CC(=O)N2 (configuration not stated) | 2.3 | 16.4µM* | ? | -12.4% | ? | 7.31µM*
Cc1ccc(Cl)cc1NS(=O)(=O)c1cc2c3c(c1)CC(=O)N3CCC2 | / | ? | / | 15.3% | ? | /
O=C(N/N=C/c1ccc(O)c(O)c1)c1cc(-c2ccccc2)nc2ccccc12 | 60.8 | ? | -1.2% | 0.5% | 8.2µM* | 14.3%
CCn1c2ccccc2c2cc([N+](=O)[O-])ccc21 | -1.9 | -9.2% | -98.9% | 6.2% | 9.1% | 12.6%
COc1ccc(Cc2nnc(N/N=C/c3ccc(Br)cc3)[nH]c2=O)cc1OC | -0.9 | 2.0% | 0.5% | -3.2% | -0.6% | 0.7%
Cc1cccc(C(=O)Nc2ccn(C)n2)c1 | -11.1 | -11.0% | 18.4µM* | 1.7% | 6.7% | -12.0%
Cc1ccc(S(=O)(=O)Nc2ccc3nc(N)sc3c2)cc1 | -2.8 | 11.6µM* | -2.8% | -7.4% | 13µM* | 21.0%
Cc1ccc(S(=O)(=O)N2CCCCC2)cc1NCC(=O)Nc1ccc(Br)cc1F | ? | 3.66µM* | / | / | 4.61µM* | /
CCOC(=O)C1=C(N)Oc2cc(O)ccc2C1c1cccc([N+](=O)[O-])c1 (configuration not stated) | -97.5* | 16.4µM* | ? | ? | ? | 8.2µM*
CC(=O)N1c2ccc(S(=O)(=O)NCC3CCC(C(=O)N4CC(C)CC(C)C4)CC3)cc2CC1C (configuration not stated) | 31.2 | 13µM* | -2.7% | 6.3% | 16.4µM* | -8.7%
CCOc1ccc(-n2c(/C=C/c3cccc(F)c3)nc3cc(OC)c(OC)cc3c2=O)cc1 | / | 9.2µM* | / | -3.1% | 9.2µM* | /
CC(C)CCn1c(O)c(N=NC(=O)c2ccco2)c2ccccc21 | -6.9 | ? | -5.2% | ? | -18.9% | 14.6%
Cc1cc(C(=O)NCc2cc(C)n(C)n2)sc1-c1ccccc1 | 39.4 | 20.6µM* | -2.9% | -29.6% | 13µM* | -7.2%
O=C(Nc1cccc(S(=O)(=O)NC2=NCCC2)c1)c1ccccc1 | 10.6 | ? | 2.4% | -2.7% | 4.3% | -2.1%
CCn1c(-c2ccccc2F)nc2cc(NC(C)=O)cc(C(=O)N3CCCCC3c3nccn3C)c21 (configuration not stated) | / | -1.0% | / | / | 2.3%[9.04 µM] | /
O=C(COc1cccc(F)c1)Nc1nc(-c2cccnc2)cs1 | 8.4 | ? | -12.9% | ? | ? | -5.8%
CCCCN1CC(COCc2ccccc2)Oc2cccc(F)c2S1(=O)=O (configuration not stated) | 17.9 | ? | 9.9% | / | ? | -6.3%
CC(C)n1c(SCC(=O)NC2CC2)nnc1-c1ccco1 | 26.6 | 15.3% | ? | -0.8% | -4.9% | -0.8%
NS(=O)(=O)c1ccc(CCNC(=O)C2CCN(S(=O)(=O)c3ccccc3)CC2)cc1 | -11.8 | 2.0% | -12.8% | 1.2% | 13.6% | -3.6%
CSc1cccc(NC(=O)/C=C/c2ccco2)c1 | -4.9 | ? | 1.7% | ? | 23.1µM* | 8.8%
Cc1ccccc1CSc1nc2nc(C)c(Cc3ccccc3)c(C)n2n1 | / | 16.4µM* | / | ? | -109.1% | /
CCc1nc2ccc(C(=O)N3CCN(C)CC3)cn2c1N(C)CCC(C)C | 15.2 | ? | / | / | ? | /
SMILES | IL1B secr inh | TDP1 cell noCPT | SW480 rereplic | Chronic BCR inh | DT40 TDP1 CPT | MCF10A rerep
c1cc2c3c(c1)c1c(n3CCNC2)CCCC1 | / | 23.7µM* | / | / | ? | /
COc1ccc(C(NC(C)=O)c2ccc3cccnc3c2O)c(OC)c1 (configuration not stated) | 111.1 | 2.91µM* | 2.91µM* | -12.2% | 3.66µM* | 13.4%
N/C(=N\OC(=O)CCc1ccccc1)c1ccc(Br)cc1 | 5.1 | -1.2% | -4.1% | ? | -7.6% | -0.7%
Cc1ccc(-c2cc(C(=O)n3cnc4ccccc43)c3ccccc3n2)cc1C | 0.0 | ? | -2.9% | 10.3% | ? | 15.3%
COc1ccc(NC(=O)COC(C)=O)cc1Cl | -5.2 | 12.0% | -2.6% | -4.6% | ? | -0.8%
Cc1ccc(NC(=O)CCNCc2ccco2)cc1S(=O)(=O)N(C)C | -3.2 | 3.0% | 2.8% | -0.4% | 1.1% | -5.5%
Cc1c(C(=O)N2CCCCCC2)c(S(=O)(=O)N(Cc2ccccc2)C(C)(C)C)c(C)n1C | / | 20.6µM* | / | / | ? | /
CCc1ccc(-n2c(SCc3c(C)noc3C)nnc2-c2ccncc2)cc1 | -4.4 | ? | -7.5% | -3.5% | 20.6µM* | 4.3%
C[C@H](NC(=O)c1nc[nH]c1C(=O)NCCCCCNC(=O)OC(C)(C)C)c1ccccc1 | 2.4 | 16.4µM* | -5.8% | ? | 14.6µM* | 19.3%
CCNc1sc(S(C)(=O)=O)nc1S(=O)(=O)c1ccc(Cl)cc1 | ? | -4.3% | 0.2% | 3.1% | -15.0% | -3.5%
Cc1ccccc1C(=O)NNS(=O)(=O)c1cccc([N+](=O)[O-])c1 | 28.9 | -2.3% | -6.3% | ? | -18.7% | 0.1%
